A selection: hits, their analogues and other compounds. The true share with any hit is near 7.4%.
FLuc counter: firefly luciferase modulation, counter-screen for miR-21 project. Potency, µM (doses to about 57.5 µM), inactives show at the highest dose activity change, negative = inhibition, usual class: inhibitors. P08659. 360,000 tested, 6.9% active. AID 588342. purified FLuc, Km substrates, luminescence inhibition;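 also: plate controls were vehicle for no effect and reference inhibitor for full effect; nearly all actives have a fitted effect of over 55% in size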
Target sequence (P08659 whole entry, looked up): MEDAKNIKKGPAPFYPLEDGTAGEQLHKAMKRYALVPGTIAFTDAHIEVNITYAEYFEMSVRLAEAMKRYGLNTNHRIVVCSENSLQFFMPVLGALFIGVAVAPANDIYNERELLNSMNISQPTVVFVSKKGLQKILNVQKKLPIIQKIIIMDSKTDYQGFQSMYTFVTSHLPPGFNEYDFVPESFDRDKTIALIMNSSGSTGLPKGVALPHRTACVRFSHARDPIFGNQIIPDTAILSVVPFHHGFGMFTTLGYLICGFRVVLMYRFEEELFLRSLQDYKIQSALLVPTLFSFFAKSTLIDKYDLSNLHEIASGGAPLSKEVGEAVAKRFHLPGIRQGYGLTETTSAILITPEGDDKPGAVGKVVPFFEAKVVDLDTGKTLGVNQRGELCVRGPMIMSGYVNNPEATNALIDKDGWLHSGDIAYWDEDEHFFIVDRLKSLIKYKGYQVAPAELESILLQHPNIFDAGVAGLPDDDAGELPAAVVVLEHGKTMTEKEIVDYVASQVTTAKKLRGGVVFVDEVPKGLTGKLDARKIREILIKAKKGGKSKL
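Biochemical qHTS of compounds, final roughly 60 µM downward over six points, against 10 nM purified firefly luciferase using Km concentrations of substrates (10 uM D-luciferin, 10 uM ATP) in Tris acetate pH 7.5 buffer; luminescence output.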
ELG1 genotoxic: inducers of genotoxicity in HEK293T ELG1-luciferase cells. HEK293T ELG1-luciferase reporter, luminescence, 16 h. Potency, µM (titrated, usually from 46 µM), for inactives: at the top dose activity change, positive = activation, actives largely listed as activators. 330,000 tested, 1.3% active. AID 504466; also: % of control where 0% means no effect; nearly all actives have a fitted effect of over 60% in size
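Quantitative HTS format in 1536-well plates. HEK293T ELG1-luciferase reporter cells receive test compound and are incubated 16 hr at 37 °C, 5% CO2; ONE-Glo added, 30 min room temperature, then luminescence read.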
Rab9 promoter act: Rab9 promoter activation | Huh7 Rab9 promoter-luciferase reporter, luminescence, 24 h | Potency, µM (highest dose often 9.22 µM), without a hit: top-dose activation, negative = inhibition, most hits filed as activators | 320,000 tested, 2.8% active; also: % of control where 0% means no effect; nearly all actives have a fitted effect of over 60% in size
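Stable Rab9-luc Huh7, 1500 cells/well, 2 h settle; cmpd in DMSO, 24 h, 37 °C/5% CO2; luciferase reagent 10 min RT; luminescence.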
p53 reactivator: restores transcriptional activity of mutant p53; H1299 p53-A138V BP100-luciferase reporter, luminescence, 24 h; Potency, µM (titrated, usually from 92.2 µM), for inactives: top-dose activity change, positive = activation, actives largely listed as activators; 320,000 tested, 0.063% active; also: % of control where 0% means no effect; nearly all actives have a fitted effect of over 45% in size
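H1299 (p53-null), stable ts p53-A138V + BP100-Luc; 1000 cells/well, Opti-MEM/10% FBS; cpd 4 pt, 1:5; 24 h, 37 deg C, 5% CO2; detection reagent 10 min RT; luminescence.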
NPC1 prom act: activates the NPC1 promoter. Huh7 NPC1 promoter luciferase reporter, 24 h. Potency, µM (top dose mostly 9.22 µM), without a hit: top-dose activation, actives largely listed as activators. 320,000 tested, 2.4% active. AID 485313; also: % of control where 0% means no effect; nearly all actives have a fitted effect of over 60% in size
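In 1536-well qHTS, Huh7 cells harboring an NPC1 promoter–luciferase construct received compound for 24 h; activation was quantified by luminescence following luciferase reagent addition.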
SMN2 splice up: SMN2 splice variant enhancement; Potency, µM (series often up to 46.1 µM), inactives show top-dose activity change, positive = activation, usual class: activators; 210,000 tested, 2.8% active; HEK293 SMN2-luciferase splicing reporter, luminescence, 30-36 h; AID 1458; also: % of control where 0% means no effect; nearly all actives have a fitted effect of over 55% in size
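HEK293 cells carry an SMN2 […]–luciferase reporter in which exon 7 inclusion puts luciferase in frame. Cells were plated 10-12 h before compound addition, then incubated 30-36 h at 37C. ONE-Glo luminescence was read; sodium butyrate at 4.5 mM final served as control.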
Numbers without * were called inactive; u = inconclusive; x = no result shown; [ ] = another dose, or the depositor's remark. Calls follow the shape of the dose curve; as a rule, active = well fitted curve in the direction sought with a large enough effect; inconclusive = small, poorly fitted or top-dose-only effect, or another doubt; inactive = no such curve, though single readings can be large; an effect the other way counts as inactive or inconclusive. Potency is read from the fitted curve at half-maximal effect.

SMILES	FLuc counter	ELG1 genotoxic	Rab9 promoter act	p53 reactivator	NPC1 prom act	SMN2 splice up
O=C(Oc1oc(-c2ccco2)nc1C=Nc1ccccc1)c1ccoc1	-5.3%	1.7%	4.7%	18.0%	-1.8%	8.8%
CCOc1ccc(C(=O)c2ccc(OC)c(O)c2O)cc1	x	x	x	x	x	13.7%
CC(C)N(C(=O)COC(=O)c1cccc(S(=O)(=O)N2CC3(C)CC2CC(C)(C)C3)c1)C(C)C (stereo not given)	4.6%	-1.4%	3.0%	6.0%	-0.4%	x
COc1ccc(/C=C/c2nc3ccccc3n2Cc2ccc(OC)c(OC)c2)cc1	0.426µM*	2.06µM*	0.794µM*	u	1.58µM*	x
O=C(OCc1nc(-c2ccccc2Cl)no1)c1ccco1	12µM*	1.2%	-0.3%	5.7%	0.9%	x
Cc1ccc(NC(=O)c2cc(-c3ccc4c(c3)OCO4)on2)cc1	-4.8%	17.0%	19.5%	11.5%	0.7%	-3.3%
C(#CC1CCCCC1)c1ccc2c(c1)COc1c3ccccc3nn1-2	4.78µM*	19.1%	u	19.8%	u	x
COc1cccc(/C=N/NC(=O)c2nnn(-c3nonc3N)c2-c2cccs2)c1	u	-5.4%	1.0%	1.2%	8.1%	x
COc1nnc(-c2ccc(N3CCOCC3)c(NC(=O)C3CCCCC3)c2)c2ccccc12	2.3%	2.3%	-1.5%	5.6%	-10.8%	-14.3%
Clc1cccc(CNc2ncnc3c2nc2n3CCCC2)c1	-1.9%	x	x	x	x	x
CO[C@H]1C[C@@H](O[C@@H]2[C@H](C)[C@H](O[C@@H]3O[C@@H](C)C[C@@H](N(C)C)[C@@H]3O)[C@H](C)C[C@]3(CO3)C(=O)[C@H](C)[C@H](O)[C@H](C)[C@H](C)OC(=O)[C@@H]2C)O[C@@H](C)[C@H]1O	x	x	x	x	x	-3.6%[20.6 µM]
CCS(=O)(=O)c1ncc(N(Cc2ccco2)Cc2sccc2C)c(C(=O)Nc2ccc(C)cc2C)n1	-2.7%	x	x	x	x	x
CCOc1ccc(NC(=O)CSC2=Nc3ccccc3C3=NC(CC(=O)NCc4ccc5c(c4)OCO5)C(=O)N23)cc1 (stereo not given)	-9.2%	x	x	x	x	x
O=C(O)CCC(=O)Nc1ccc2c(c1)oc1ccccc12	23.9µM*	15.5%	-4.7%	7.3%	2.2%	17.1%
O=[N+]([O-])c1cccc(-c2nc(-c3ccccc3)no2)c1	1.35µM*	u	3.98µM*	7.7%	6.31µM*	x
N#Cc1c(/N=C/N2CCOCC2)sc2c1CCCCC2	5.36µM*	5.8µM*	2.51µM*	u	3.98µM*	11.2µM*
COc1ccccc1-n1cc(C(=O)NCC(=O)N2CCN(c3ccccc3)CC2)c2ccccc2c1=O	0.757µM*	15.3%	u	7.1%	27.9%	u
COc1ccc(-n2ncc3c(Nc4cccc(C)c4)ncnc32)cc1	10.7µM*	u	3.98µM*	9.1%	2.82µM*	u
O=C(N=C1SCC(=O)N1c1ccccc1Cl)c1ccccc1	u	u	2µM*	3.4%	u	12.6µM*
Brc1ccccc1OCCCOc1cccc2cccnc12	10.7µM*	u	3.98µM*	x	u	x
Cc1ccc(N2C(=O)CC(c3ccccc3F)C3=C2COC3=O)cc1Cl (stereo not given)	6.0%	x	x	x	x	4.4%
CCOc1ccc(C(=O)Nc2cccc3cccnc23)cc1	u	11.8%	0.2%	x	3.3%	x
Cc1cc(C(=O)COC(=O)CNC(=O)c2ccc(Cl)c(Cl)c2)c(C)n1Cc1ccco1	-11.8%	2.1%	-3.1%	-1.6%	-2.1%	4.3%
CNc1nnc(-c2cccc(N(C)C)c2)s1	15.1µM*	11.2µM*	u	6.0%	u	14.1µM*
CCOC(=O)c1sc2nc3c(cc2c1N)COC(C)(C)C3	6.75µM*	u	2.51µM*	u	2.82µM*	11.2µM*
COC(=O)c1sc(NC(=O)c2ccc([N+](=O)[O-])o2)c(C#N)c1C	26.9µM*	-7.6%	-9.4%	u	-1.1%	x
O=C(Nc1cccc(C(F)(F)F)c1)c1cc(-c2ccc(Cl)cc2)on1	3.6%	x	x	x	x	-9.1%
CN1CCSc2ccc(C(=O)NCc3ccccc3)cc21	u	8.8%	14.7%	x	-3.8%	-4.1%
O=C(Nc1cc(-c2ccccc2)[nH]n1)c1ccc(Cl)cc1	10.7µM*	u	3.16µM*	u	2µM*	x
O=C(COC(=O)C1CCCCC1)NCCc1ccccc1	16.9µM*	-0.2%	-1.8%	-6.7%	0.5%	-1.3%
